Experimental data from the supplement of paper PMC10646978.
± gives the standard deviation.

Tests used:
Conditions in all cases: modulator concentration 10 µM
[1] = system: RAW-Dual (murine macrophage reporter line); assay: NF-kB reporter (SEAP) activity fold change vs agonist alone; higher = enhanced NF-kB activity
In short: (§1)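 Overnight stimulation with a PRR agonist followed pre-incubation for 1 hour at 37 °C with compound at 10 μM final. This was done in RAW-Dual murine macrophage reporter cells seeded at 50 000 per well in 384-well plates. NF-κB (SEAP, QUANTI-Blue absorbance at 620 nm) and IRF (Lucia luciferase, QUANTI-Luc luminescence) were read from the supernatant. Each reporter's fold change relative to the mean agonist-only control on the same plate was averaged over replicate plates.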

[2] = system: RAW-Dual (murine macrophage reporter line); assay: IRF reporter (Lucia luciferase) activity fold change vs agonist alone; higher = enhanced IRF activity
In short: as §1

[3] = system: RAW-Dual (murine macrophage reporter line); assay: viability score (confluency relative to resting cells, overnight) (fraction); higher = more viable, active = viable (0.7 or more)
In short: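 RAW-Dual macrophages in 384-well plates were incubated overnight with compound, final concentration 10 μM. Confluency images from IncuCyte were processed in IncuCyte software into two masks covering all imaged wells. The viability score is each well's confluency relative to resting cells, and a compound met the cutoff when both masks exceeded 70% of resting cells.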

[4] = agonist: CpG ODN 1826 0.5 ug/mL

SMILES	NF-kB reporter [1, 4]	NF-kB reporter ([1]; agonist: LPS 0.1 ug/mL)	NF-kB reporter ([1]; agonist: MPLA […])	IRF reporter ([2]; agonist: 3'3'-cGAMP 10 ug/mL)	IRF reporter ([2]; agonist: LPS 0.1 ug/mL)	IRF reporter ([2]; agonist: MPLA […])	viability score [3]
CC(C)(C)C1=CC2(C=C(C(C)(C)C)C1=O)Nc1cccc3cccc(c13)N2	0.874 ± 0.12	1.08 ± 0.062	0.96 ± 0.075	0.754 ± 0.037	1.17 ± 0.11	0.942 ± 0.078	1.01 (active)
CN(C)C(CNC(=O)NCc1ccc(Cl)cc1)c1ccc2c(c1)CCO2 (configuration not stated)	0.616 ± 0.1	1.17 ± 0.091	0.937 ± 0.1	0.854 ± 0.026	1.2 ± 0.23	1.4 ± 0.14	1 (active)
Cc1cnc(Nc2ccc(OCCN3CCCC3)cc2)nc1Nc1cccc(S(=O)(=O)NC(C)(C)C)c1	0.769 ± 0.17	1.81 ± 0.14	2.74 ± 0.12	0.0927 ± 0.014	0.0391 ± 0.0087	0.064 ± 0.028	0.0864 (inactive)
C[N+]1(C)CCC(OC(=O)C(O)(c2ccccc2)C2CCCC2)C1 (configuration not stated) [Prestw-746]	0.923 ± 0.061	0.998 ± 0.066	0.943 ± 0.062	0.949 ± 0.031	1.24 ± 0.16	1.13 ± 0.17	1.01 (active)
CC(=O)Nc1ccc(O)cc1 [Prestw-868]	0.876 ± 0.28	1.04 ± 0.081	0.965 ± 0.082	0.972 ± 0.056	0.938 ± 0.19	1.03 ± 0.14	0.998 (active)
Oc1nc(O)nc(N(c2ccccc2)c2ccccc2)n1	1.18 ± 0.095	1.02 ± 0.098	1.02 ± 0.09	1 ± 0.13	1.09 ± 0.15	1.08 ± 0.29	1 (active)
Cc1cccc(-c2cc3nc(C)c(Cl)c(O)n3n2)c1	1.04 ± 0.058	1.04 ± 0.091	0.948 ± 0.025	1.04 ± 0.039	1 ± 0.1	1.04 ± 0.24	0.996 (active)
O=C(Nc1cc2c(cc1Cl)OCCO2)c1cc(Cl)ccc1O	0.882 ± 0.068	0.902 ± 0.077	0.969 ± 0.092	1.08 ± 0.034	1.26 ± 0.16	1.45 ± 0.23	1.01 (active)
Cc1ccc2[nH]c3nc(NN)nnc3c2c1	1.03 ± 0.079	0.929 ± 0.077	0.967 ± 0.024	0.913 ± 0.05	0.998 ± 0.077	0.836 ± 0.071	1 (active)
CC1CCC2C(C)(C)C3CC12CCC3(C)O (configuration not stated)	1.04 ± 0.081	0.883 ± 0.11	0.965 ± 0.094	0.999 ± 0.052	1.15 ± 0.16	1.25 ± 0.23	1.05 (active)
Nc1ncn(C2O[C@H](CO)[C@@H](O)[C@H]2O)c(=O)n1 (some centres not stated) [Prestw-866]	2.01 ± 0.35	1.24 ± 0.18	4.32 ± 0.33	0.508 ± 0.033	0.622 ± 0.14	0.747 ± 0.1	0.806 (active)
COc1cc2ncnc(Nc3ccc(F)c(Cl)c3)c2cc1NC(=O)/C=C/CN1CCCCC1	0.666 ± 0.32	0.936 ± 0.083	0.989 ± 0.081	0.486 ± 0.026	0.958 ± 0.2	0.861 ± 0.22	0.988 (active)
Clc1ccccc1C=NNc1nc(-c2ccccc2)cc(-c2ccccc2)n1	1.15 ± 0.11	1.1 ± 0.073	1.79 ± 0.07	1.2 ± 0.23	1.04 ± 0.065	1.65 ± 0.29	1 (active)
Cn1cc(CC(=O)NC2CCN(c3cc(C(F)(F)F)ncn3)CC2)c2ccccc21	1.45 ± 0.082	1.24 ± 0.1	1.13 ± 0.23	0.77 ± 0.039	1.24 ± 0.075	1.39 ± 0.1	0.929 (active)
Cc1ccc(C=C2Oc3c(ccc(O)c3CN3CCN(CCO)CC3)C2=O)cc1	1.12 ± 0.086	1.01 ± 0.13	1.19 ± 0.11	1.02 ± 0.038	1.39 ± 0.21	1.55 ± 0.3	1.02 (active)
Cc1cc(=O)n(CC(=O)N2CCC(c3ccccc3F)S(=O)(=O)CC2)cn1 (configuration not stated)	1.01 ± 0.06	1.07 ± 0.084	0.953 ± 0.09	1 ± 0.063	1.12 ± 0.081	1.04 ± 0.091	1 (active)
COc1ccc(C(=O)CSc2nnc(NC(=O)C3CC(=O)N(c4cccc(OC)c4)C3)s2)cc1 (configuration not stated)	1.15 ± 0.066	1.11 ± 0.11	1.23 ± 0.13	0.528 ± 0.026	0.758 ± 0.059	0.708 ± 0.23	1.01 (active)
COc1cc(Cl)cc(C=NNC(=O)c2cc(C)n[nH]2)c1O	1.16 ± 0.09	0.793 ± 0.038	0.943 ± 0.082	0.785 ± 0.066	1.46 ± 0.088	1.62 ± 0.14	0.968 (active)
Cc1ccc2sc(NC(=O)c3cccc(N4C(=O)CCC4=O)c3)nc2c1C	0.946 ± 0.097	0.877 ± 0.074	1.11 ± 0.12	0.939 ± 0.03	1.39 ± 0.19	1.57 ± 0.21	1.02 (active)
CCN(CCO)CCCC(C)Nc1ccnc2cc(Cl)ccc12.O=S(=O)(O)O (configuration not stated)	0.877 ± 0.037	0.984 ± 0.08	1.44 ± 0.24	0.984 ± 0.049	1.08 ± 0.28	1.15 ± 0.42	1 (active)
CN1CCN(c2nc(C3=C(c4c[nH]c5ccccc45)C(=O)NC3=O)c3ccccc3n2)CC1	0.748 ± 0.034	0.961 ± 0.081	1.21 ± 0.071	0.798 ± 0.041	1.14 ± 0.24	1.17 ± 0.32	0.988 (active)
O.S=c1nc[nH]c2nc[nH]c12	0.844 ± 0.037	0.902 ± 0.1	0.989 ± 0.11	0.768 ± 0.035	1.23 ± 0.28	1.36 ± 0.57	0.994 (active)
O=C(Nc1ccc(Br)cc1)c1cccc(S(=O)(=O)NC2CCCCC2)c1	0.746 ± 0.057	0.846 ± 0.076	1.24 ± 0.035	0.527 ± 0.019	1.04 ± 0.14	1 ± 0.17	0.983 (active)
O=C1NC(=O)C(=Cc2ccc(-c3cccc(Cl)c3)o2)S1	0.774 ± 0.36	0.761 ± 0.064	0.776 ± 0.064	0.747 ± 0.032	1.13 ± 0.14	1.2 ± 0.16	0.943 (active)
COc1cccc(-c2csc(C(C#N)=CNc3cc(Cl)ccc3OC)n2)c1	0.939 ± 0.096	1.06 ± 0.083	0.963 ± 0.093	0.964 ± 0.024	1.24 ± 0.21	1.01 ± 0.26	1.01 (active)
CCN(CC)CC#CC(OC)(c1ccccc1)c1ccccc1.Cl	0.356 ± 0.088	0.414 ± 0.063	0.47 ± 0.082	0.549 ± 0.019	1.16 ± 0.16	1.29 ± 0.23	0.148 (inactive)
